Assays:
Settings in all cases: treatment time: 24 h
HepG2-CANX-COX4 [1] = assay: lowest phenotypically active concentration; higher = less potent
Outline: (§1)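 The reporter lines, fifteen in total and built by gene editing in A549, HepG2 and WPMY1 cells, used BFP for segmentation alongside GFP and RFP/FusionRed markers. Each was treated at 0.3, 1, 3 or 9 µM for 24 h in four wells and then imaged live, with live-cell features normalised to solvent control wells. Deviation meant ≥3 of 4 wells beyond the 95th percentile of control Euclidean distances; reproducibility meant a median replicate Pearson correlation above the 95th percentile of non-replicates. Only conditions meeting both were scored as phenotypically active.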

HepG2-GM130-SQSTM1 [2] = assay: as above
Outline: as §1

HepG2-TP53BP1-CLTA [3] = assay: as above
Outline: as §1

HepG2-TUBA1B-RELA [4] = assay: as above
Outline: as §1

A549-CANX-COX4 [5] = assay: phenotypically active (imaging signature differs from DMSO and reproducible) at any of 0.3-9 uM (binary (1 = active, 0 = inactive)); higher = active
Outline: as §1

A549-TP53BP1-CLTA [6] = assay: as above
Outline: as §1

HepG2-ACTB-RAB5A [7] = assay: as above
Outline: as §1

HepG2-CANX-COX4 [8] = assay: as above
Outline: as §1

HepG2-GM130-SQSTM1 [9] = assay: as above
Outline: as §1

HepG2-TP53BP1-CLTA [10] = assay: as above
Outline: as §1

HepG2-TUBA1B-RELA [11] = assay: as above
Outline: as §1

WPMY1-ACTB-RAB5A [12] = assay: as above
Outline: as §1

WPMY1-CANX-COX4 [13] = assay: as above
Outline: as §1

WPMY1-GM130-SQSTM1 [14] = assay: as above
Outline: as §1

WPMY1-TP53BP1-CLTA [15] = assay: as above
Outline: as §1

WPMY1-TUBA1B-RELA [16] = assay: as above
Outline: as §1

A549-TP53BP1-CLTA [17] = assay: lowest phenotypically active concentration; higher = less potent
Outline: as §1

HepG2-ACTB-RAB5A [18] = assay: as above
Outline: as §1

WPMY1-ACTB-RAB5A [19] = assay: as above
Outline: as §1

WPMY1-TP53BP1-CLTA [20] = assay: as above
Outline: as §1

WPMY1-TUBA1B-RELA [21] = assay: as above
Outline: as §1

A549-CANX-COX4 [22] = assay: as above
Outline: as §1

WPMY1-CANX-COX4 [23] = assay: as above
Outline: as §1

WPMY1-GM130-SQSTM1 [24] = assay: as above
Outline: as §1

| SMILES | lowest phenotypically active concentration (HepG2-CANX-COX4 [1]) | lowest phenotypically active concentration (HepG2-GM130-SQSTM1 [2]) | lowest phenotypically active concentration (HepG2-TP53BP1-CLTA [3]) | lowest phenotypically active concentration (HepG2-TUBA1B-RELA [4]) | phenotypically active (A549-CANX-COX4 [5]) | phenotypically active (A549-TP53BP1-CLTA [6]) | phenotypically active (HepG2-ACTB-RAB5A [7]) | phenotypically active (HepG2-CANX-COX4 [8]) | phenotypically active (HepG2-GM130-SQSTM1 [9]) | phenotypically active (HepG2-TP53BP1-CLTA [10]) | phenotypically active (HepG2-TUBA1B-RELA [11]) | phenotypically active (WPMY1-ACTB-RAB5A [12]) | phenotypically active (WPMY1-CANX-COX4 [13]) | phenotypically active (WPMY1-GM130-SQSTM1 [14]) | phenotypically active (WPMY1-TP53BP1-CLTA [15]) | phenotypically active (WPMY1-TUBA1B-RELA [16]) | lowest phenotypically active concentration (A549-TP53BP1-CLTA [17]) | lowest phenotypically active concentration (HepG2-ACTB-RAB5A [18]) | lowest phenotypically active concentration (WPMY1-ACTB-RAB5A [19]) | lowest phenotypically active concentration (WPMY1-TP53BP1-CLTA [20]) | lowest phenotypically active concentration (WPMY1-TUBA1B-RELA [21]) | lowest phenotypically active concentration (A549-CANX-COX4 [22]) | lowest phenotypically active concentration (WPMY1-CANX-COX4 [23]) | lowest phenotypically active concentration (WPMY1-GM130-SQSTM1 [24]) |
| --- | --- | --- | --- | --- | --- | --- | --- | --- | --- | --- | --- | --- | --- | --- | --- | --- | --- | --- | --- | --- | --- | --- | --- | --- |
| COc1ccc2c(Oc3ccc(NC(=O)c4c(C)n(CC(C)(C)O)n(-c5ccccc5)c4=O)nc3)ccnc2c1 | 9 µM | 9 µM | 9 µM | 9 µM | 0 (inactive) | 0 (inactive) | 0 (inactive) | 1 (active) | 1 (active) | 1 (active) | 1 (active) | 0 (inactive) | 0 (inactive) | 0 (inactive) | 0 (inactive) | 0 (inactive) | – | – | – | – | – | – | – | – |
| CCN1CCN(c2cc(-c3ccc(F)cc3)c3c(n2)CCCCCC3)CC1 [blonanserin] | 9 µM | 9 µM | 3 µM | 3 µM | 0 (inactive) | 1 (active) | 1 (active) | 1 (active) | 1 (active) | 1 (active) | 1 (active) | 1 (active) | 0 (inactive) | 0 (inactive) | 1 (active) | 1 (active) | 9 µM | 9 µM | 9 µM | 9 µM | 9 µM | – | – | – |
| CCN(CC)CCOC(=O)C1(C2CCCCC2)CCCCC1 [dicycloverine] | – | – | – | – | 0 (inactive) | 0 (inactive) | 0 (inactive) | 0 (inactive) | 0 (inactive) | 0 (inactive) | 0 (inactive) | 0 (inactive) | 0 (inactive) | 0 (inactive) | 0 (inactive) | 0 (inactive) | – | – | – | – | – | – | – | – |
| CCCCC1C(=O)N(c2ccccc2)N(c2ccc(O)cc2)C1=O (configuration not stated) [oxyphenbutazone] | – | – | – | – | 0 (inactive) | 0 (inactive) | 0 (inactive) | 0 (inactive) | 0 (inactive) | 0 (inactive) | 0 (inactive) | 0 (inactive) | 0 (inactive) | 0 (inactive) | 0 (inactive) | 1 (active) | – | – | – | – | 9 µM | – | – | – |
| Cc1nc(NC(=O)N2CCC[C@H]2C(N)=O)sc1-c1ccnc(C(C)(C)C(F)(F)F)c1 [alpelisib] | ≤ 0.3 µM | 1 µM | 9 µM | 1 µM | 1 (active) | 1 (active) | 1 (active) | 1 (active) | 1 (active) | 1 (active) | 1 (active) | 0 (inactive) | 1 (active) | 1 (active) | 1 (active) | 1 (active) | 9 µM | 1 µM | – | 3 µM | 9 µM | 3 µM | 3 µM | 3 µM |
| O=c1cc(-c2cccc3c2Sc2ccccc2S3)oc(N2CCOCC2)c1 | 3 µM | 9 µM | 9 µM | 9 µM | 0 (inactive) | 0 (inactive) | 1 (active) | 1 (active) | 1 (active) | 1 (active) | 1 (active) | 1 (active) | 1 (active) | 1 (active) | 1 (active) | 0 (inactive) | – | 3 µM | 3 µM | 3 µM | – | – | 9 µM | 9 µM |
| O=C(c1ccc(C(=O)N2CCC(N3CCCC3)CC2)c(Nc2ccccc2)c1)N1CCC(N2CCCC2)CC1 | – | 9 µM | – | – | 0 (inactive) | 0 (inactive) | 0 (inactive) | 0 (inactive) | 1 (active) | 0 (inactive) | 0 (inactive) | 0 (inactive) | 0 (inactive) | 0 (inactive) | 0 (inactive) | 0 (inactive) | – | – | – | – | – | – | – | – |
| CN1C(=O)CC(c2ccccc2)C1=O (configuration not stated) [phensuximide] | – | – | – | – | 0 (inactive) | 0 (inactive) | 0 (inactive) | 0 (inactive) | 0 (inactive) | 0 (inactive) | 0 (inactive) | 0 (inactive) | 0 (inactive) | 0 (inactive) | 0 (inactive) | 0 (inactive) | – | – | – | – | – | – | – | – |
| O=c1cc(-c2ccc(O)cc2)oc2c(C3O[C@H](CO)[C@@H](O)[C@H](O)[C@H]3O)c(O)cc(O)c12 (some centres not stated) [Vitexin] | – | – | – | – | 0 (inactive) | 0 (inactive) | 0 (inactive) | 0 (inactive) | 0 (inactive) | 0 (inactive) | 0 (inactive) | 0 (inactive) | 0 (inactive) | 0 (inactive) | 0 (inactive) | 0 (inactive) | – | – | – | – | – | – | – | – |
| CC[C@H](C)[C@H](NC(=O)OCc1ccccc1)C(=O)N[C@@H](CCC(=O)OC(C)(C)C)C(=O)N[C@@H](C)C(=O)N[C@H](C=O)CC(C)C | ≤ 0.3 µM | ≤ 0.3 µM | ≤ 0.3 µM | ≤ 0.3 µM | 1 (active) | 1 (active) | 1 (active) | 1 (active) | 1 (active) | 1 (active) | 1 (active) | 1 (active) | 1 (active) | 1 (active) | 1 (active) | 1 (active) | ≤ 0.3 µM | ≤ 0.3 µM | ≤ 0.3 µM | ≤ 0.3 µM | ≤ 0.3 µM | ≤ 0.3 µM | ≤ 0.3 µM | ≤ 0.3 µM |
| Cc1ccccc1N1C(=O)c2cc(S(N)(=O)=O)c(Cl)cc2NC1C (configuration not stated) [metolazone] | – | – | – | – | 0 (inactive) | 0 (inactive) | 0 (inactive) | 0 (inactive) | 0 (inactive) | 0 (inactive) | 0 (inactive) | 0 (inactive) | 0 (inactive) | 0 (inactive) | 0 (inactive) | 0 (inactive) | – | – | – | – | – | – | – | – |
| CC(C)CCN1c2nc(Nc3cc(F)c(O)c(F)c3)ncc2N(C)C(=O)C1C (configuration not stated) | 3 µM | 1 µM | 3 µM | 3 µM | 0 (inactive) | 1 (active) | 1 (active) | 1 (active) | 1 (active) | 1 (active) | 1 (active) | 1 (active) | 1 (active) | 1 (active) | 1 (active) | 1 (active) | 3 µM | 3 µM | 3 µM | ≤ 0.3 µM | 3 µM | – | 3 µM | ≤ 0.3 µM |
| Nc1ccn([C@@H]2O[C@H](CO)[C@@H](O)[C@H]2O)c(=O)n1 [Cytidine] | – | – | – | – | 0 (inactive) | 0 (inactive) | 0 (inactive) | 0 (inactive) | 0 (inactive) | 0 (inactive) | 0 (inactive) | 0 (inactive) | 0 (inactive) | 0 (inactive) | 0 (inactive) | 0 (inactive) | – | – | – | – | – | – | – | – |
| Cc1nc(NC(=O)N2CCC[C@H]2C(N)=O)sc1-c1csc(C(C)(C)C)n1 | 3 µM | 3 µM | 3 µM | 3 µM | 0 (inactive) | 1 (active) | 1 (active) | 1 (active) | 1 (active) | 1 (active) | 1 (active) | 0 (inactive) | 1 (active) | 0 (inactive) | 1 (active) | 0 (inactive) | 9 µM | 3 µM | – | 3 µM | – | – | 9 µM | – |
| OCc1ccccc1O[C@@H]1O[C@H](CO)[C@@H](O)[C@H](O)[C@H]1O [Salicin] | – | – | – | – | 0 (inactive) | 0 (inactive) | 0 (inactive) | 0 (inactive) | 0 (inactive) | 0 (inactive) | 0 (inactive) | 0 (inactive) | 0 (inactive) | 0 (inactive) | 0 (inactive) | 0 (inactive) | – | – | – | – | – | – | – | – |
| C[C@@H](c1ncncc1F)[C@](O)(Cn1cncn1)c1ccc(F)cc1F [voriconazole] | – | – | – | – | 0 (inactive) | 0 (inactive) | 0 (inactive) | 0 (inactive) | 0 (inactive) | 0 (inactive) | 0 (inactive) | 0 (inactive) | 0 (inactive) | 0 (inactive) | 0 (inactive) | 0 (inactive) | – | – | – | – | – | – | – | – |
| CCN1CCN(c2ccc(Nc3cc(N(C)C(=O)Nc4c(Cl)c(OC)cc(OC)c4Cl)ncn3)cc2)CC1 | – | – | – | – | 0 (inactive) | 0 (inactive) | 0 (inactive) | 0 (inactive) | 0 (inactive) | 0 (inactive) | 0 (inactive) | 1 (active) | 0 (inactive) | 1 (active) | 0 (inactive) | 0 (inactive) | – | – | 9 µM | – | – | – | – | 9 µM |

— the supplement of paper PMC7411054
